# PubChem BioAssay (EPA / NIEHS)
# Inconclusive results are not listed. Active and inactive are the calls of the source. Rule for the calls, unless noted: active = hit-call score of the fitted dose curve at least 0.9, where 1 is the maximum; inactive = score below 0.9.
# What was measured:
# [1] = molecular target: Myc proto-oncogene protein (Homo sapiens) (UniProt P01106); assay: ATG_Myc_CIS: Attagene CIS-FACTORIAL HepG2 Assay for human Myelocytomatosis (Myc) Proto-Oncogene Transcription Factor (AID 2282990); conditions: HepG2, Attagene cis-reporter transcription factor activity; actives raise or lower the signal
# Myc proto-oncogene protein (Homo sapiens), sequence (P01106 whole entry, looked up): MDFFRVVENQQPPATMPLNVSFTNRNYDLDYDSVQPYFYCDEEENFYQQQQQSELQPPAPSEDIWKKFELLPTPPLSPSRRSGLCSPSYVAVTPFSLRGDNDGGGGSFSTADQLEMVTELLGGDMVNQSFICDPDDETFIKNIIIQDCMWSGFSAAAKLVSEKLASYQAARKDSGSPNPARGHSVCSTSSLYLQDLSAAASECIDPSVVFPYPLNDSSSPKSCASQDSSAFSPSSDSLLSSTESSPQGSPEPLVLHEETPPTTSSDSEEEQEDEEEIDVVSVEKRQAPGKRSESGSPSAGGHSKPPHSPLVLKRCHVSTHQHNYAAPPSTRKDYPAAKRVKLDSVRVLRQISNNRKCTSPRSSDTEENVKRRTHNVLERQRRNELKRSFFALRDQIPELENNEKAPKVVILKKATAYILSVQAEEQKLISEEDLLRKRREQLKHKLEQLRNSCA
# Procedure, shortened: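 Multiplexed cis-reporter transcription in HepG2 cells after 24 h chemical treatment. Reporter mRNA measured by RT-PCR and capillary electrophoresis fluorescence; activity fitted bidirectionally against DMSO control.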
# [2] = ATG_Oct_MLP_CIS: Attagene CIS-FACTORIAL HepG2 Assay for human Octamer-Binding Transcription Factor (Oct) (AID 2282993); conditions: HepG2 Attagene cis-factorial Oct reporter, mRNA; actives raise or lower the signal
# Procedure, shortened: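 Multiplexed cis-reporter assay in human liver HepG2 cells, 24 h incubation. Reporter RNA amplified and labelled, then resolved by capillary electrophoresis; DMSO serves as negative control and baseline.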
# [3] = molecular target: Cellular tumor antigen p53 (Homo sapiens) (UniProt P04637); assay: ATG_p53_CIS: Attagene CIS-FACTORIAL HepG2 Assay for human p53 Transcription Factor (AID 2282994); conditions: HepG2 p53 cis-element reporter, Attagene mRNA; actives raise or lower the signal
# Cellular tumor antigen p53 (Homo sapiens), sequence (P04637 whole entry, looked up): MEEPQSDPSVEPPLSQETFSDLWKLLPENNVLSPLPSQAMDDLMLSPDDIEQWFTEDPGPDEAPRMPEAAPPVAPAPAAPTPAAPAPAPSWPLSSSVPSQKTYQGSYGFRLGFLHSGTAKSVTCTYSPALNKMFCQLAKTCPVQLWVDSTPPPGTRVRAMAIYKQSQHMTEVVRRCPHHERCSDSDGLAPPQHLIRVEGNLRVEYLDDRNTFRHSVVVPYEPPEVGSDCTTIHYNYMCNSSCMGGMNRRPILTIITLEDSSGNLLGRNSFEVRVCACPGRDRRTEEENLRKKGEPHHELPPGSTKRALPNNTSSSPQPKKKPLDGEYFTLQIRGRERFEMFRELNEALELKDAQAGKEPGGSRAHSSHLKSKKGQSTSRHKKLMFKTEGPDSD
# Procedure, shortened: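 Read-out: reporter mRNA by RT-PCR plus capillary electrophoresis with fluorescence detection. Human HepG2 liver cells carried transfected multi-reporter cis-element constructs, dosed 24 h. Gain or loss of signal fitted bidirectionally against DMSO control.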
# [4] = molecular target: human Peroxisome Proliferator-activated Receptor alpha (PPARa), PPARA (gene 5465) (UniProt Q07869); assay: ATG_PPARa_TRANS: Attagene TRANS-FACTORIAL HepG2 Assay for human Peroxisome Proliferator-activated Receptor alpha (PPARa) (AID 2283001; active = hit-call score of the fitted dose curve at least 0.9, where 1 is the maximum)
# human Peroxisome Proliferator-activated Receptor alpha (PPARa), PPARA (gene 5465), sequence (Q07869 whole entry, looked up, the tested form may be a part): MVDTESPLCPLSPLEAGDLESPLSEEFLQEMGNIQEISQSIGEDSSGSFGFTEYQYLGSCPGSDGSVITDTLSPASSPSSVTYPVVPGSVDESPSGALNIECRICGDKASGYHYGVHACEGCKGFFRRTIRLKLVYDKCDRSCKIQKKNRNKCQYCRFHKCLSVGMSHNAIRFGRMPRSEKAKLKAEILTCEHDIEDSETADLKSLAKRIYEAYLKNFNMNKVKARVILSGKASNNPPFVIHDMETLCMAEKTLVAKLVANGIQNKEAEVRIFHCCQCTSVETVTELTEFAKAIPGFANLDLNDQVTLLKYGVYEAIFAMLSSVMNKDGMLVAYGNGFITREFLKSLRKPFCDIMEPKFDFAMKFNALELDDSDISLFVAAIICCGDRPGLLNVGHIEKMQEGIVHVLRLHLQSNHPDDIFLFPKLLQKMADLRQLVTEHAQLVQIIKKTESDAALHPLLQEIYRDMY
# Procedure, shortened: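 Exposure: 24 h, transiently transfected HepG2 cells. Endpoint: GAL4-UAS reporter mRNA, RT-PCR with capillary electrophoresis fluorescence. Baseline: DMSO; increases fitted.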
# [5] = molecular target: human Peroxisome Proliferator-activated Receptor delta (PPARd), PPARD (gene 5467) (UniProt Q03181); assay: ATG_PPARd_TRANS: Attagene TRANS-FACTORIAL HepG2 Assay for human Peroxisome Proliferator-activated Receptor delta (PPARd) (AID 2283002; active = hit-call score of the fitted dose curve at least 0.9, where 1 is the maximum)
# human Peroxisome Proliferator-activated Receptor delta (PPARd), PPARD (gene 5467), sequence (Q03181 whole entry, looked up, the tested form may be a part): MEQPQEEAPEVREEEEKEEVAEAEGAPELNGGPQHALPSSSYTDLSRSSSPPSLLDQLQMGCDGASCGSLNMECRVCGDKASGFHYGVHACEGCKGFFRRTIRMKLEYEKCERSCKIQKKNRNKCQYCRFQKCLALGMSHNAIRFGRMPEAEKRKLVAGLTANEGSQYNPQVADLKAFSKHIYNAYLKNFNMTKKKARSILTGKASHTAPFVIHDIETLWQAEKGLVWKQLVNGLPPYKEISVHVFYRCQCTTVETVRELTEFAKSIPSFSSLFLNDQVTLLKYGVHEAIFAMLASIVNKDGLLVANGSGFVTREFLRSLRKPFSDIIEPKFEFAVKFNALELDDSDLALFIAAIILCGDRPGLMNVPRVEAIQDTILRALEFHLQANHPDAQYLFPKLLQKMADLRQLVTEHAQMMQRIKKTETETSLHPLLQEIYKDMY
# Procedure, shortened: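 Multiplexed trans-activation format: HepG2 liver cells expressing exogenous NR-Gal4 chimeras and GAL4-UAS reporters were exposed for 24 h. Reporter mRNA was detected by RT-PCR with capillary electrophoresis fluorescence; activity fitted as gain of signal relative to DMSO.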
# [6] = molecular target: Nuclear receptor subfamily 1 group I member 2 (Homo sapiens) (UniProt O75469); assay: ATG_PXR_TRANS: Attagene TRANS-FACTORIAL HepG2 Assay for human Pregnane X Receptor (PXR) (AID 2283008; active = hit-call score of the fitted dose curve at least 0.9, where 1 is the maximum)
# Nuclear receptor subfamily 1 group I member 2 (Homo sapiens), sequence (O75469 whole entry, looked up, the tested form may be a part): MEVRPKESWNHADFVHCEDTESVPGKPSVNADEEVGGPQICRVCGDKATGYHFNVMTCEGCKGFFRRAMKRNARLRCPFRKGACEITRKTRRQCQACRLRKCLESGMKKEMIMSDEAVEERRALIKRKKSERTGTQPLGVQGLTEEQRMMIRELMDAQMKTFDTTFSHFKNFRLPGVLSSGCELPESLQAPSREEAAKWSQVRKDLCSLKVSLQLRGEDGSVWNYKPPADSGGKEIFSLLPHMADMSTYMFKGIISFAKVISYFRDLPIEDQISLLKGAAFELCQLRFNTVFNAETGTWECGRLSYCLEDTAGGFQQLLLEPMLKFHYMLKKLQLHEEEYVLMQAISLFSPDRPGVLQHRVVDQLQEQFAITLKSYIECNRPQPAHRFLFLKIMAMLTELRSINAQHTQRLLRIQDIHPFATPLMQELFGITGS
# Procedure, shortened: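 Trans-factorial format: exogenous NR-Gal4 fusion activity, not endogenous factor, in transfected human HepG2 liver cells. After 24 h dosing, RNA isolated, reverse-transcribed, amplified and resolved by capillary electrophoresis; induction scored versus DMSO.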
# [7] = ATG_NFI_CIS: Attagene CIS-FACTORIAL HepG2 Assay for human Nuclear Factor I (NFI) (AID 2282989); conditions: HepG2 cis-regulatory reporter, NFI response element transcription; actives raise or lower the signal
# Procedure, shortened: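 HepG2, transient MRTU, 24 h exposure; RNA→cDNA→PCR→FAM label→HpaI→CE fluorescence. Bidirectional fit, DMSO = baseline.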
# [8] = ATG_NF_kB_CIS: Attagene CIS-FACTORIAL HepG2 Assay for human Nuclear Factor Kappa B (NF-kB) (AID 2282991); conditions: HepG2 Attagene cis-factorial NF-kB reporter mRNA; actives raise or lower the signal
# Procedure, shortened: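 DMSO served as negative control and baseline for bidirectional curve fitting. Transiently transfected HepG2 cells were dosed for 24 h, then reporter transcripts were measured by RT-PCR with capillary electrophoresis detection.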
# [9] = molecular target: human Retinoic Acid Receptor beta (RARb), RARB (gene 5915) (UniProt P10826); assay: ATG_RARb_TRANS: Attagene TRANS-FACTORIAL HepG2 Assay for human Retinoic Acid Receptor beta (AID 2283004; active = hit-call score of the fitted dose curve at least 0.9, where 1 is the maximum)
# human Retinoic Acid Receptor beta (RARb), RARB (gene 5915), sequence (P10826 whole entry, looked up, the tested form may be a part): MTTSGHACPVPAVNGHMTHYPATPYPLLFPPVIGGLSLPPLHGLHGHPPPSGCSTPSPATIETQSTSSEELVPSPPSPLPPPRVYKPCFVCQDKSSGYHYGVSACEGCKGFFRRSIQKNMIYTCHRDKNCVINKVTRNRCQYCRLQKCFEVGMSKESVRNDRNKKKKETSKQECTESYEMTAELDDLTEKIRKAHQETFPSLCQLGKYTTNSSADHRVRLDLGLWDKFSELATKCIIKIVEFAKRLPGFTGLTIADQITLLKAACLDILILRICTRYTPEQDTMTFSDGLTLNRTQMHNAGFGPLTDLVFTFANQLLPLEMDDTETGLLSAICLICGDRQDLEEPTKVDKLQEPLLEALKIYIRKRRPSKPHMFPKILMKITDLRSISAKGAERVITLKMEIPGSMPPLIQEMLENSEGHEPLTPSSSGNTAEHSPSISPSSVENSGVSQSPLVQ
# Procedure, shortened: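 Readout is reporter mRNA induction: RNA reverse-transcribed, PCR-amplified, FAM-labelled, HpaI-cut and resolved by capillary electrophoresis. Transiently transfected HepG2 cells carrying exogenous NR–Gal4 chimeras were dosed for 24 h; activity fitted upward relative to DMSO.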
# [10] = molecular target: Retinoic acid receptor alpha (Homo sapiens) (UniProt P10276); assay: ATG_RARa_TRANS: Attagene TRANS-FACTORIAL HepG2 Assay for human Retinoic Acid Receptor alpha (RARa) (AID 2283005; active = hit-call score of the fitted dose curve at least 0.9, where 1 is the maximum)
# Retinoic acid receptor alpha (Homo sapiens), sequence (P10276 whole entry, looked up, the tested form may be a part): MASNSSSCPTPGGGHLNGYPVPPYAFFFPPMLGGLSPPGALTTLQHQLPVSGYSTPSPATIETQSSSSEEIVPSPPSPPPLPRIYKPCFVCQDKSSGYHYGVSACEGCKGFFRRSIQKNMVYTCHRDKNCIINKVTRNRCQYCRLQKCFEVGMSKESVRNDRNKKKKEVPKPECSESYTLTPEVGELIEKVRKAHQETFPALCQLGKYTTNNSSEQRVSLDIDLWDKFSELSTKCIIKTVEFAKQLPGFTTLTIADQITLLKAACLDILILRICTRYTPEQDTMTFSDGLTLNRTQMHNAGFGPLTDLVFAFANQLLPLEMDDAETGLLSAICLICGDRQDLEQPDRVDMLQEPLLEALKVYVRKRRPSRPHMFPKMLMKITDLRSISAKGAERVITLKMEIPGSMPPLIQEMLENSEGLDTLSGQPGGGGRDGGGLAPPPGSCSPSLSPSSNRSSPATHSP
# Procedure, shortened: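 HepG2 cells transiently transfected with multiple reporter units expressing chimeric RARα-GAL4 fusion, with GAL4-UAS-driven reporters. After 24 h compound exposure, reporter mRNA induction quantified by RT-PCR and capillary electrophoresis with fluorescent labeling; gain-of-signal fitted relative to DMSO control.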
# [11] = molecular target: Peroxisome proliferator-activated receptor gamma (Homo sapiens) (UniProt P37231); assay: ATG_PPARg_TRANS: Attagene TRANS-FACTORIAL HepG2 Assay for human Peroxisome Proliferator-activated Receptor-gamma (PPARg) (AID 2283007; active = hit-call score of the fitted dose curve at least 0.9, where 1 is the maximum)
# Peroxisome proliferator-activated receptor gamma (Homo sapiens), sequence (P37231 whole entry, looked up, the tested form may be a part): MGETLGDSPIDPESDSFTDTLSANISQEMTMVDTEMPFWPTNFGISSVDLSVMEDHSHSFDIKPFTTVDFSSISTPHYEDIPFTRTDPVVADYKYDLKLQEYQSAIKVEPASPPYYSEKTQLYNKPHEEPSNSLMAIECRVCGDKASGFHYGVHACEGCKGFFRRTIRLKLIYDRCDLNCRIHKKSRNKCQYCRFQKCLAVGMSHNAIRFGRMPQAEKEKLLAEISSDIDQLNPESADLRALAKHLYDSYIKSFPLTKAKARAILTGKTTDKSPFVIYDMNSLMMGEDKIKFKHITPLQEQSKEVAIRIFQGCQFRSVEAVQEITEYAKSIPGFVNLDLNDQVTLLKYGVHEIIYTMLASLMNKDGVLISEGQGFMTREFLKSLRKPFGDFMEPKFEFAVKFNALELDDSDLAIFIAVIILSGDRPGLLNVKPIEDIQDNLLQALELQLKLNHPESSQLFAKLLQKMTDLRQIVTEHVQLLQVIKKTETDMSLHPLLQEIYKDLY
# Procedure, shortened: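 Chimeric NR-Gal4 transactivation is measured in transiently transfected HepG2 cells by reporter mRNA induction at 24 h. Detection uses RT-PCR with fluorescent labelling and capillary electrophoresis; DMSO defines baseline.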
# [12] = molecular target: human Retinoic Acid Receptor gamma (RARg), RARG (gene 5916) (UniProt P13631); assay: ATG_RARg_TRANS: Attagene TRANS-FACTORIAL HepG2 Assay for human Retinoic Acid Receptor gamma (RARg) (AID 2283009; active = hit-call score of the fitted dose curve at least 0.9, where 1 is the maximum)
# human Retinoic Acid Receptor gamma (RARg), RARG (gene 5916), sequence (P13631 whole entry, looked up, the tested form may be a part): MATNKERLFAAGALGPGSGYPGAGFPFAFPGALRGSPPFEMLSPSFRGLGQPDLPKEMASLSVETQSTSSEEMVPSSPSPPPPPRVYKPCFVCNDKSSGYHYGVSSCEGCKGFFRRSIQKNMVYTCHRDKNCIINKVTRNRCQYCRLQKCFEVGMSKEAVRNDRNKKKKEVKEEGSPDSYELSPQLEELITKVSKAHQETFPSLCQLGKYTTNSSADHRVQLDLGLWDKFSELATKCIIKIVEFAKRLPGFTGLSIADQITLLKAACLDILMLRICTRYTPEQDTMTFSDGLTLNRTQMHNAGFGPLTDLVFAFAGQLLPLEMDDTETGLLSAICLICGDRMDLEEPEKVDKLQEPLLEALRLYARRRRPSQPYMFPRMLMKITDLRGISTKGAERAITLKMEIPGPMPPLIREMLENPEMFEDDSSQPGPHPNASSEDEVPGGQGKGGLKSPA
# Procedure, shortened: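 Gain-of-signal relative to DMSO is reported from fluorescent capillary electrophoresis of RT-PCR reporter products. These came from HepG2 cells expressing transfected RARg-GAL4 chimeras with UAS reporters, harvested 24 h after dosing.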
# [13] = ATG_NRF2_ARE_CIS: Attagene CIS-FACTORIAL HepG2 Assay for human Nuclear Factor Erythroid 2 Related Factor 2 (NFR2) response to Antioxidant Response Elements (ARE) (AID 2282992); conditions: HepG2 Attagene ARE/NRF2 reporter, transcription factor activity; actives raise or lower the signal
# Procedure, shortened: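 Readout: reporter mRNA quantified by RT-PCR plus FAM-labelled primer extension, HpaI digestion and capillary electrophoresis, 24 h after dosing transfected HepG2 cells. Gain or loss of signal is fitted bidirectionally against DMSO baseline.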
# [14] = molecular target: human RAR-related Orphan Receptor beta (RORb), RORB (gene 6096) (UniProt Q92753); assay: ATG_RORb_TRANS: Attagene TRANS-FACTORIAL HepG2 Assay for human RAR-related Orphan Receptor beta (RORb) (AID 2283010; active = hit-call score of the fitted dose curve at least 0.9, where 1 is the maximum)
# human RAR-related Orphan Receptor beta (RORb), RORB (gene 6096), sequence (Q92753 whole entry, looked up, the tested form may be a part): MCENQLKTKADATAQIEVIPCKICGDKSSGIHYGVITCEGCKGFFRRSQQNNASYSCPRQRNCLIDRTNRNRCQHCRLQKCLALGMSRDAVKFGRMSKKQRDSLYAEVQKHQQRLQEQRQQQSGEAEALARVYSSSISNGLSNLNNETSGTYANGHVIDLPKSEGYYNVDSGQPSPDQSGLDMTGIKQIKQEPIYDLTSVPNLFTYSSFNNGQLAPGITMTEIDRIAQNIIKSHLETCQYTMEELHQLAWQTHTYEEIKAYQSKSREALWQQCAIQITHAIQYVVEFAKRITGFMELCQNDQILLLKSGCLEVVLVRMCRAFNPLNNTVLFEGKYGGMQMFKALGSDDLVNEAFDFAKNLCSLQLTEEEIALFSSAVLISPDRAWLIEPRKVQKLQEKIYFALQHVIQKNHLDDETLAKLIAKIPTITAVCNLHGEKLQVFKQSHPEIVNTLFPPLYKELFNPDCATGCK
# Procedure, shortened: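 Multiplexed transcription-factor reporter assay: HepG2 cells transiently carrying NR-Gal4/GAL4-UAS constructs, 24 h treatment, mRNA quantified by RT-PCR plus capillary electrophoresis fluorescence; activity scored as induction over DMSO.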
compound,measurement,setting,value
O=C(O)COCCN1CCN(C(c2ccccc2)c2ccc(Cl)cc2)CC1 (stereo not drawn),outcome,[1],inactive
same,outcome,[2],inactive
same,outcome,[3],inactive
same,outcome,[4],inactive
same,outcome,[5],inactive
same,outcome,[6],inactive
CCCCCCOC(=O)CCCCC,outcome,[7],inactive
same,outcome,[8],inactive
same,outcome,[2],inactive
same,outcome,[3],inactive
same,outcome,[9],inactive
same,outcome,[10],inactive
same,outcome,[11],inactive
same,outcome,[6],inactive
same,outcome,[12],inactive
O=c1[nH]c(=O)n([C@H]2CCCO2)cc1F,outcome,[7],inactive
same,outcome,[8],inactive
same,outcome,[13],inactive
same,outcome,[2],inactive
same,outcome,[3],inactive
same,outcome,[11],inactive
CCO[Si](CCCS)(OCC)OCC,outcome,[7],inactive
same,outcome,[8],inactive
same,outcome,[13],inactive
same,outcome,[2],inactive
same,outcome,[3],inactive
same,outcome,[4],inactive
same,outcome,[5],inactive
same,outcome,[6],inactive
same,outcome,[14],inactive
CCCCCNCCCCC,outcome,[7],inactive
same,outcome,[13],inactive
same,outcome,[3],inactive
same,outcome,[11],inactive
same,outcome,[6],inactive
same,outcome,[12],inactive
CCCCCCCCCCCCSC,outcome,[7],inactive
same,outcome,[13],inactive
same,outcome,[2],inactive
same,outcome,[3],inactive
same,outcome,[4],inactive
same,outcome,[5],inactive
same,outcome,[6],inactive
CCC(C)(O)CCC=C(C)C (stereo not drawn),outcome,[7],inactive
same,outcome,[8],inactive
same,outcome,[13],inactive
same,outcome,[3],inactive
same,outcome,[5],inactive
same,outcome,[6],inactive
same,outcome,[14],inactive
CC(C)C1CCC(O)CC1 (stereo not drawn),outcome,[7],inactive
same,outcome,[13],inactive
same,outcome,[2],inactive
same,outcome,[3],inactive
same,outcome,[11],inactive
same,outcome,[6],inactive
OC1C(O)C(O)C(O)C(O)C1O (stereo not drawn),outcome,[7],inactive
same,outcome,[8],inactive
same,outcome,[13],inactive
same,outcome,[4],inactive
same,outcome,[5],inactive
same,outcome,[6],inactive
O=C[C@@H](O)[C@H](O)[C@H](O)CO,outcome,[7],inactive
same,outcome,[13],inactive
same,outcome,[2],inactive
same,outcome,[3],inactive
same,outcome,[4],inactive
same,outcome,[5],inactive
same,outcome,[11],inactive
same,outcome,[12],inactive
same,outcome,[14],inactive
Cc1c(Cl)c(=O)oc2cc(O)ccc12,outcome,[7],inactive
same,outcome,[8],inactive
same,AC50,[13],78.5 µM (active)
same,outcome,[2],inactive
same,outcome,[3],inactive
same,outcome,[5],inactive
same,AC50,[11],100 µM (active)
same,outcome,[6],inactive
CCOC(=O)c1ccccc1OC,outcome,[7],inactive
same,outcome,[8],inactive
same,outcome,[13],inactive
same,outcome,[2],inactive
same,outcome,[5],inactive
same,outcome,[9],inactive
same,outcome,[6],inactive
same,outcome,[12],inactive
CC1(C)[C@H]2CC[C@]1(C)[C@H](O)C2,outcome,[7],inactive
same,outcome,[13],inactive
same,outcome,[2],inactive
same,outcome,[3],inactive
same,outcome,[5],inactive
same,outcome,[6],inactive
same,outcome,[14],inactive
CCCCCCCCCCCCOCCO,AC50,[7],56.6 µM (active)
same,outcome,[8],inactive
same,AC50,[13],54 µM (active)
same,outcome,[4],inactive
same,outcome,[9],inactive
same,outcome,[10],inactive
same,AC50,[11],33.4 µM (active)
CN1[C@@H]2CC(OC(=O)[C@H](CO)c3ccccc3)C[C@H]1[C@@H]1O[C@@H]12 (stereo partly drawn),outcome,[1],inactive
same,outcome,[2],inactive
same,outcome,[3],inactive
same,outcome,[5],inactive
same,outcome,[6],inactive
same,outcome,[14],inactive
O=C(O)CN(CCN(CC(=O)O)CC(=O)O)CCN(CC(=O)O)CC(=O)O,outcome,[7],inactive
same,outcome,[8],inactive
same,outcome,[13],inactive
same,outcome,[2],inactive
same,outcome,[3],inactive
same,outcome,[4],inactive
same,outcome,[5],inactive
same,outcome,[9],inactive
same,outcome,[10],inactive
same,outcome,[11],inactive
same,outcome,[12],inactive
